Screening data deposited in PubChem BioAssay by National Center for Advancing Translational Sciences (NCATS).
This is a sample that favours compounds with a hit; in the whole collection about 3.7% have one here.
Sm TGR inh – blocks Schistosoma mansoni thioredoxin glutathione reductase | Q962Y6 | purified TGR, DTNB reduction, TNB absorbance 405 nm | Potency, µM (titrated, usually from 114 µM), hits mostly inhibitors | hit rate 3% among 360,000 | AID 485364; further: nearly all actives have a fitted effect of over 60% in size
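TGR 20 nM + NADPH 100 uM (dispensed conc.), cpd preinc 15 min RT; start with NADPH (500 uM addition) then DTNB (15 mM addition). Kinetic TNB absorbance, 405 nm filter. Four-parameter Hill fit across titration.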
Tb PYK inh – T. brucei pyruvate kinase inhibition; hit rate 0.12% among 410,000; AID 624173; Q57TT1; Potency, µM (titrated, usually from 76.8 µM), usual class: inhibitors; TbPYK enzyme, Kinase-Glo Plus ATP luminescence, 45 min; further: nearly all actives have a fitted effect of over 50% in size
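Readout: single end-point luminescence (Kinase-Glo Plus, 10 min). Reaction conditions were TbPYK/substrate plus 130 uM ADP, 45 min at RT, pH 7.2 TEA buffer. No-enzyme wells served as controls, and data were normalized before concentration-response fitting.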
FMDV inh – blocks foot and mouth disease virus | FMDV antiviral cell-based qHTS | Potency, µM (doses to about 57.9 µM), usual class: inhibitors | hit rate 1.2% among 410,000 | AID 1159524; calls by dose curve; tested in HEK293T cells; further: read-out not given here; nearly all actives have a fitted effect of over 45% in size
RE007 growth inh – less growth of the S. pombe RE007 Vpr strain; S. pombe RE007 Vpr strain, BacTiter-Glo ATP luminescence, 24 h; Potency, µM (top dose mostly 92.2 µM), usual class: inhibitors; hit rate 0.21% among 360,000; AID 651644; active means well fitted falling curve with a large enough effect; inconclusive means small, poorly fitted or top-dose-only effect; inactive means no such curve, though single readings can be large or run the other way; further: nearly all actives have a fitted effect of over 50% in size
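Fission yeast strain RE007, carrying one chromosomally integrated HIV-1 vpr copy, was seeded at OD 0.01 in PMG+AL medium with 23 nL pinned compound. After 24 h at 30 °C and 99% humidity, viability was read by BacTiter-Glo luminescence.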
Of the large screens only hits and unclear results are named; the others gave an inactive call. Unless noted, the call rests on the fitted dose curve; in most records, active means well fitted curve in the direction sought with a large enough effect; inconclusive means small, poorly fitted or top-dose-only effect, or another doubt; inactive means no such curve, though single readings can be large; an effect the other way counts as inactive or inconclusive.

CCCCCc1c(CC)ncn1CCc1ccccc1OC	FMDV inh 40µM, RE007 growth inh inconclusive (no result: Sm TGR inh)
CCOC(=O)c1ccc(NC(=O)CSc2nc3cccnc3n2C)cc1	FMDV inh 16µM
CCCCCc1c(-c2ccccc2OC)ncn1CCc1ccccc1OC	FMDV inh 25µM (no result: Sm TGR inh)
CN(C)S(=O)(=O)c1cccc(NC(=S)Nc2ccc(Cl)cc2Cl)c1	Sm TGR inh 8.9µM, FMDV inh inconclusive
COc1ccc(-c2nc(CSCC(=O)NC3CCCc4ccccc43)c(C)o2)cc1OC (stereo not drawn)	FMDV inh inconclusive
CCOC(=O)c1cnc(NCc2ccc(OC)cc2OC)c2ccccc12	none (no result: RE007 growth inh)
CN1c2ccccc2C(C)(C)C12CCCC(=O)N2 (stereo not drawn)	Sm TGR inh 20µM
CCNc1ncc2ncc(=O)n(CCOC)c2n1	none (no result: Sm TGR inh, Tb PYK inh, RE007 growth inh)
Cc1ccc(C(C)C)c(OCCCn2ccnc2C)c1	Sm TGR inh 89µM
O=C(CN1CCN(Cc2ccccc2)CC1)N/N=C\C=C/c1ccco1	Sm TGR inh inconclusive
CCCCc1c(-c2ccccc2OC)ncn1CCc1cccc(F)c1	FMDV inh inconclusive (no result: Sm TGR inh)
COC(=O)c1sccc1S(=O)(=O)N(CC(=O)NCc1ccc(F)cc1)c1ccccc1	none (no result: RE007 growth inh)
O=S(=O)(c1cnc(Cl)c(Cl)c1)N1CCCc2ccccc21	Sm TGR inh inconclusive, FMDV inh inconclusive
COc1ccc(NC2CC(=O)N(c3cccc(C)c3)C2=O)cc1 (stereo not drawn)	Sm TGR inh 35.5µM
O=C(c1ccc2c(c1)OCO2)n1nnc2ccccc21	Sm TGR inh 10µM (no result: Tb PYK inh, FMDV inh, RE007 growth inh)
COC(=O)[C@@H]1CCCN1Cc1ccc2c(c1)CN(Cc1coc3ccccc3c1=O)CCO2	none (no result: Sm TGR inh, Tb PYK inh, RE007 growth inh)
Oc1ccc([C@H]2CNCc3c2ccc(O)c3O)cc1O	Tb PYK inh 3.2µM (no result: Sm TGR inh, FMDV inh, RE007 growth inh)
O=S(=O)(c1cnc(Cl)c(Cl)c1)N1CCc2ccccc21	Sm TGR inh 4µM, FMDV inh inconclusive
CCC(CC)C1=NN2C(=N)/C(=C/c3ccc(OC(=O)c4ccco4)cc3)C(=O)N=C2S1	none
Cc1[nH]c2ccccc2c1C(c1ccccn1)N1CCC(C(N)=O)CC1 (stereo not drawn)	Sm TGR inh 0.35µM, FMDV inh inconclusive
O=C(CSc1ccc(-c2ccco2)nn1)Nc1ccccc1	Sm TGR inh 7.08µM
C=C1C(=O)OC2C=C(CO)CCC=C(CO)CC(OC(=O)C(C)C)C12 (stereo not drawn)	FMDV inh 40µM (no result: Sm TGR inh)
COc1ccc(-c2nnc3n2N=C(C)CS3)cc1	none
CC1=CC(c2ccccc2)n2nc(N3C(=O)c4ccccc4C3=O)nc2N1 (stereo not drawn)	Sm TGR inh 35.5µM
Cc1cccc(N2CCN(C(=O)c3cc(S(=O)(=O)N4CCC(C)CC4)cn3C)CC2)c1C	none (no result: RE007 growth inh)
Cc1n[nH]c(=S)n1/N=C/c1ccc(-c2ccccc2[N+](=O)[O-])o1	Tb PYK inh 7.9µM
CCN(CC)C(=O)C(Oc1ccc(C)nc1[N+](=O)[O-])c1ccccc1 (stereo not drawn)	none
Cn1c(SCC(=O)N2CCCC2)nc2cccnc21	Sm TGR inh 40µM
CCC(=O)Nc1ccc(N2CCC(C)CC2)cc1	none
CN1CCN(S(=O)(=O)c2cnc(Cl)c(Br)c2)CC1	none
N=C1SCC(=O)N1c1ncc(Cc2ccccc2Cl)s1	RE007 growth inh inconclusive
COc1cccc(Nc2nc(N)nc(CCl)n2)c1	Sm TGR inh 20µM
Cc1ccc(C)c(N2CCN(C(=O)Cn3cnc4onc(-c5ccc(F)cc5)c4c3=O)CC2)c1	none (no result: RE007 growth inh)
O=C1NC(=O)C(=C/C=C/c2coc3ccc(Br)cc3c2=O)C(=O)N1	Sm TGR inh 0.794µM (no result: Tb PYK inh, FMDV inh, RE007 growth inh)
COc1ccc(NC(=S)NC(=O)c2ccccc2)cn1	Sm TGR inh 35µM
COc1ccccc1C1CC(c2ccc(Br)cc2)=NN1C(=O)c1cccnc1 (stereo not drawn)	FMDV inh 32µM
COc1ccc(NC2CC(=O)N(c3cccc([N+](=O)[O-])c3)C2=O)cc1 (stereo not drawn)	Sm TGR inh 56.2µM
CC(=O)Nc1nc2n(n1)C(c1ccc(F)cc1)C=C(c1ccc(Cl)cc1)N2 (stereo not drawn)	none (no result: RE007 growth inh)
CC(c1ccccc1)N1C(=O)c2cccnc2C1=O (stereo not drawn)	none
CC(c1ccncn1)N(C)Cc1nc(-c2ccc(C(F)(F)F)cc2)no1 (stereo not drawn)	none
Cc1cccc(C)c1Nc1c(-c2ccc(O)cc2)nc2sccn12	none (no result: RE007 growth inh)
COc1ccc(NC(=O)C2CCN(S(=O)(=O)c3c(C)noc3/C=C/c3cccs3)CC2)cc1Cl	none (no result: RE007 growth inh)
CCCCCCCCCn1ccc(=N)cc1	FMDV inh 20µM, RE007 growth inh inconclusive
CCn1c(SCC(=O)N/N=C/C(C)=C/c2ccco2)nnc1-c1ccccc1	Sm TGR inh inconclusive
O=C1NC(=O)C(=Cc2ccc(-c3cc(Cl)ccc3[N+](=O)[O-])o2)C(=O)N1	Sm TGR inh 31.6µM, Tb PYK inh 17.8µM, FMDV inh 20µM
COc1cc(/C=N/Nc2ccccc2C(F)(F)F)ccc1O	Sm TGR inh 40µM
COc1ccc(/C=C/C(=O)Nc2cccc(S(=O)(=O)NC3=NCCCCC3)c2)cc1OC	FMDV inh 40µM
O=C(NCCSc1c(-c2ccc(Cl)cc2)[nH]c2ccccc12)c1ccc(S(=O)(=O)N2CCOCC2)cc1	none (no result: RE007 growth inh)
C#CCOCCOCCOCCNc1nc(N2CCN(C(=O)CCCCCCCCCCNC(=O)[C@H]([C@@H](C)CC)n3cc(CCCCCN)nn3)CC2)nc(N2CCN(C(=O)CCCCCCCCCCNC(=O)[C@H](CO)n3cc(CCCCCN)nn3)CC2)n1	Sm TGR inh inconclusive
CCOc1ccc(CCNC(=O)CN2C(=O)COc3ccc(S(=O)(=O)N(CC)CC)cc32)cc1	none (no result: RE007 growth inh)
O=C1CCCN1CCCNC(=S)Nc1ccc(Br)cc1Cl	Sm TGR inh 14µM
CC(C)(C)c1ccc(C(=O)O/N=C(\N)c2ccccc2)cc1	FMDV inh 0.71µM (no result: RE007 growth inh)
COc1cccc(Nc2nc(N)nc(C(F)(F)F)n2)c1	none
COC(=O)c1c(N)sc(C(=O)NCCc2ccccc2)c1C	FMDV inh 6.3µM
C#CCOCCOCCOCCNc1nc(N2CCN(C(=O)CCCCCCCCCCNC(=O)[C@H]([C@@H](C)CC)n3cc(CCCCN=C(N)N)nn3)CC2)nc(N2CCN(C(=O)CCCCCCCCCCNC(=O)[C@H](CO)n3cc(CCCCCN)nn3)CC2)n1	Sm TGR inh 45µM, FMDV inh inconclusive
O=C(CN1CCN(Cc2ccc(F)cc2Cl)S1(=O)=O)Nc1ccc(F)cc1	none (no result: RE007 growth inh)
CCN(CC)/C(Sc1ccccc1)=C(\C(Cl)=C(Cl)Cl)[N+](=O)[O-]	Sm TGR inh 22µM
Cc1nn(C(C)C(=O)Nc2cccc(F)c2)c(=O)c2c1sc1ccccc12 (stereo not drawn)	none (no result: RE007 growth inh)
CCOc1ccc(Cn2c(CNS(=O)(=O)c3ccc(Cl)s3)nc3cccnc32)cc1	none (no result: RE007 growth inh)
CCc1ccccc1NC(=O)CNC(=O)c1ccc(S(=O)(=O)NCc2ccco2)cc1	none (no result: Sm TGR inh)
COc1ccc(NC2CC(=O)N(c3cc([N+](=O)[O-])ccc3C)C2=O)cc1 (stereo not drawn)	Sm TGR inh 39.8µM
CCOc1ccc(C(=O)N2CCn3c2nc2ccccc23)cc1	Sm TGR inh 45µM
CC1C2(C)OCC(C#N)(C(=N)O2)C1(C#N)C#N (stereo not drawn)	Sm TGR inh 12.6µM (no result: Tb PYK inh, FMDV inh, RE007 growth inh)
O=C1CN(C(=O)CNCc2ccccc2Cl)c2ccccc2N1	Sm TGR inh inconclusive
COc1ccc2[nH]cc(CCNc3ncnc4ccc(-c5ccc6c(c5)OCO6)cc34)c2c1	none (no result: Sm TGR inh, Tb PYK inh, RE007 growth inh)
CC(C)CC(=O)Nc1ccc(C(=O)CN2CCC(C)CC2)cc1	Sm TGR inh 20µM
